Data: ChEMBL document CHEMBL1157539, “Thousands of chemical starting points for antimalarial lead identification” (Nature, 2010)

Columns and labels:
Type in all cases: functional
Plasmodium falciparum [1] = assay: GSK_TCMDC: Inhibition of Plasmodium falciparum 3D7 in whole red blood cells, using parasite LDH activity as an index of growth. Test compounds present at 2uM
Plasmodium falciparum [2] = assay: GSK_TCMDC: Inhibition of Plasmodium falciparum Dd2 in whole red blood cells, using parasite LDH activity as an index of growth. Test compounds present at 2uM
HepG2 = assay: GSK_TCMDC: Percent inhibition of human HepG2 cell line. Test compounds present at 10uM.

| SMILES | Inhibition (Plasmodium falciparum [1]) | Inhibition (Plasmodium falciparum [2]) | Inhibition (HepG2) |
| --- | --- | --- | --- |
| CCc1ccc(NC(=O)c2ccc(CN3CCCN(CCC(C)C)CC3)cc2)cc1.O=C(O)C(F)(F)F | 96% | 25% | 48% |
| COc1ccc(NC(=O)/C=C/c2ccccc2Cl)cc1OCCN1CCC(N2CCCC2)CC1.O=C(O)C(=O)O | 100% | 23% | 22% |
| FC(F)(F)c1cccc(Nc2nc(-c3ccccc3)nc3ncccc23)c1 | 97% | 97% | 17% |
| O=C(Nc1cc(F)cc(-c2cccnc2)c1)c1ccc2c(=O)n(Cc3ccccc3)cnc2c1 | 98% | 11% | 7% |
| Cc1cc(N[C@@H](Cc2ccccc2)C(=O)NCc2cccs2)nc(NCCc2cccnc2)n1.O=C(O)C(F)(F)F | 84% | 38% | 10% |
| Cc1nc2nc(N)nc(N)c2c(C)c1Cc1ccccc1I.Cl | 96% | 0% | 63% |
| Cc1cc(N(C)C2CCN(CC3CCCCC3)C2)nc(Nc2ccc(Br)cc2)n1 (centres undefined) | 98% | 38% | 14% |
| CCc1ccc(C2CCN(CCCCNC(=O)c3ccc(NC(=O)c4ccc(Cl)cc4)cc3)CC2)c(OC)c1 | 100% | 80% | 26% |
| COc1cc(F)c2ncc(Cl)c(CCN3CCC(NCc4ccc5c(c4)NC(=O)CS5)CC3)c2c1.Cl | 100% | 85% | 27% |
| CC(C)Nc1cc(C(=O)N[C@@H](Cc2ccccc2)[C@H](O)CNCc2cccc(C(F)(F)F)c2)c(F)c(N2CCCCS2(=O)=O)c1.O=CO | 93% | 78% | 0% |
| Cc1cccc2nc(-c3cccc(-c4cccc(NC(=O)Nc5ccc(Cl)cc5)c4)c3)[nH]c12 | 100% | 94% | 23% |
| Oc1ccc(Cl)cc1CN1CCC2(CCCN(CC3CCC3)C2)C1 (centres undefined) | 100% | 94% | 5% |
| CCc1c(CCNCCCCCCNCCc2ccc3c(c2C)OCO3)ccc2c1OCO2.Cl | 100% | 7% | 59% |
| COc1ccc(CN2CCC(N3CCc4cc(NC(=O)c5cc(C)on5)ccc43)C2)cc1Cl (centres undefined) | 94% | 91% | 15% |
| CCC(CSC1CCCCC1)N(C)CCN(C)C(CC)CSC1CCCCC1.Cl (centres undefined) | 98% | 98% | 84% |
| Cc1ccc(NC(=O)c2nc(N3CCN(c4ccncc4)CC3)ccc2Cl)cc1F.O=C(O)C(F)(F)F | 100% | 57% | 51% |
| COc1ccc2nccc([C@@H](O)CN3CCC(NCc4cc5cccc(O)c5c(=O)[nH]4)CC3)c2c1.Cl | 99% | 66% | 8% |
| CCN(CCNS(C)(=O)=O)c1ccc(N)c(C)c1.O.O=S(=O)(O)O | 91% | 11% | 0% |
| O=C(Nc1ccc(OC(F)(F)F)cc1)NC1CCN(c2ccnc3ccccc23)C1.O=C(O)C(F)(F)F (centres undefined) | 100% | 89% | 25% |
| COc1ccc(Nc2nccc(-c3c(-c4cccc(NC(=O)c5c(F)cccc5F)c4)nn4ccccc34)n2)cc1Cl | 95% | 71% | 61% |
| Cn1nc(-c2cccc(CNCCc3cccs3)c2)c2cnc(NC3CCCC3)nc21 | 97% | 0% | 8% |
| CO/C(=C\C=C\c1cc2cc(Cl)c(Cl)cc2[nH]1)C(=O)NCCCCN1CCN(c2ccccc2OC)CC1 | 100% | 96% | 55% |
| Cc1cccc2nc(-c3ccc(-c4ccc(CNCc5ccccc5)cc4)s3)[nH]c12.O=C(O)C(F)(F)F | 100% | 87% | 22% |
| COc1cc(Cc2cnc(NCCN3CCNCC3)nc2N)ccc1OCc1ccc(C(F)(F)F)cc1 | 98% | 4% | 12% |
| O=C(Nc1ccc(-c2ccccc2)cc1)Nc1cccc(OCCN2CCCC2)c1.O=C(O)C(F)(F)F | 94% | 14% | 11% |
| CN(C)CCOc1cc(NC(=O)Nc2ccc(-c3ccccc3)cc2Cl)ccc1I | 100% | 93% | 25% |
| CC(CNC(=O)[C@H]1CNCCN1C(=O)CCCc1ccccc1)c1ccccc1.O=C(O)C(F)(F)F (some centres undefined) | 94% | 1% | 12% |
| O=C(Nc1cccc(C(F)(F)F)c1)c1cccc2nc(C(F)(F)F)[nH]c12 | 100% | 98% | 81% |
